Laboratory results as given in PubChem BioAssay AID1159580 (chemical genetic matrix, 2015).
Hit rate of the full screen: of about 5,500 compounds, about 2,000 (36%) were called active. Another 18% or so got no clear call; they are omitted. No stated cut-off is given here; in the data, active means normalized growth mostly below about 0.91 (no sharp cut-off); inconclusive means no clear call, values can overlap the other calls; inactive means mostly above about 0.92. Some of the results follow.

Assay: chemical genetic growth profiling, strain panel (AID 1159580);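 further: tested at 20 µM; growth read once vehicle control cultures reached saturation at 30 °C; 1 = growth at the plate median or of vehicle wells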
Conditions: growth OD

Measured: normalized growth

C[C@]12CCC3c4ccc(O)cc4CCC3C1CC[C@@H]2OC(=O)CCC1CCCC1 (stereo not given in full)
inactive: S. cerevisiae deletion strains, locus YJR075W, strain HOC1, stronger effect = lower value 0.988 | S. cerevisiae deletion strains, locus YKL009W, strain mrt4, stronger effect = lower value 0.986 | S. cerevisiae deletion strains, locus YKL068W, stronger effect = lower value 0.991 | S. cerevisiae deletion strains, locus YKL085W, strain MDH1 (second series), stronger effect = lower value 0.998 | S. cerevisiae deletion strains, locus YKL085W, strain MDH1, stronger effect = lower value 0.998 | S. cerevisiae deletion strains, locus YKL160W, strain elf1, stronger effect = lower value 1.03 | S. cerevisiae deletion strains, locus YKL190W, strain CNB1, stronger effect = lower value 0.992 | S. cerevisiae deletion strains, locus YKR001C, strain vps1, stronger effect = lower value 0.973 | S. cerevisiae deletion strains, locus YKR026C, strain gcn3, stronger effect = lower value 1.01 | S. cerevisiae deletion strains, locus YKR091W, strain srl3, stronger effect = lower value 1.02 | S. cerevisiae deletion strains, locus YLL001W, strain dnm1, stronger effect = lower value 1.03 | S. cerevisiae deletion strains, locus YLL026W, stronger effect = lower value 1.01 | S. cerevisiae deletion strains, locus YLL041C, strain sdh2, stronger effect = lower value 1 | S. cerevisiae deletion strains, locus YLR027C, strain aat2, stronger effect = lower value 0.995 | S. cerevisiae deletion strains, locus YLR039C, strain RIC1, stronger effect = lower value 0.984 | S. cerevisiae deletion strains, locus YLR058C, strain SHM2, stronger effect = lower value 0.991 | S. cerevisiae deletion strains, locus YLR102C, strain apc9, stronger effect = lower value 1.01 | S. cerevisiae deletion strains, locus YLR113W, strain HOG1, stronger effect = lower value 1.06 | S. cerevisiae deletion strains, locus YLR221C, strain rsa3, stronger effect = lower value 1.02 | S. cerevisiae deletion strains, locus YLR258W, strain gsy2, stronger effect = lower value 1.01 | S. cerevisiae deletion strains, locus YLR262C, strain YPT6 (second series), stronger effect = lower value 1.02 | S. cerevisiae deletion strains, locus YLR262C, strain YPT6, stronger effect = lower value 0.897 | S. cerevisiae deletion strains, locus YLR268W, strain sec22, stronger effect = lower value 0.993 | S. cerevisiae deletion strains, locus YLR320W, strain mms22, stronger effect = lower value 1.03 | S. cerevisiae deletion strains, locus YLR330W, strain CHS5, stronger effect = lower value 0.984 | S. cerevisiae deletion strains, locus YLR342W, strain FKS1 (second series), stronger effect = lower value 1 | S. cerevisiae deletion strains, locus YLR342W, strain FKS1, stronger effect = lower value 1.01 | S. cerevisiae deletion strains, locus YLR357W, strain rsc2, stronger effect = lower value 1.03 | S. cerevisiae deletion strains, locus YLR370C, strain arc18, stronger effect = lower value 1.02 | S. cerevisiae deletion strains, locus YLR371W, strain rom2, stronger effect = lower value 1.03 | S. cerevisiae deletion strains, locus YLR384C, strain iki3, stronger effect = lower value 1 | S. cerevisiae deletion strains, locus YLR418C, strain cdc73, stronger effect = lower value 1.03 | S. cerevisiae deletion strains, locus YML016C, strain PPZ1, stronger effect = lower value 0.988 | S. cerevisiae deletion strains, locus YML032C, strain rad52, stronger effect = lower value 0.986 | S. cerevisiae deletion strains, locus YML120C, strain ndi1, stronger effect = lower value 1.03 | S. cerevisiae deletion strains, locus YML124C, strain tub3, stronger effect = lower value 0.991 | S. cerevisiae deletion strains, locus YMR058W, strain fet3, stronger effect = lower value 1.01 | S. cerevisiae deletion strains, locus YMR078C, strain ctf18, stronger effect = lower value 1.01 | S. cerevisiae deletion strains, locus YMR125W, strain sto1, stronger effect = lower value 1.02 | S. cerevisiae deletion strains, locus YMR129W, stronger effect = lower value 1.02 | S. cerevisiae deletion strains, locus YMR205C, strain PFK2, stronger effect = lower value 1.01 | S. cerevisiae deletion strains, locus YMR223W, strain ubp8, stronger effect = lower value 1.04 | S. cerevisiae deletion strains, locus YMR231W, strain pep5, stronger effect = lower value 1 | S. cerevisiae deletion strains, locus YMR307W, strain GAS1, stronger effect = lower value 0.998 | S. cerevisiae deletion strains, locus YNL067W, strain RPL9B, stronger effect = lower value 0.988 | S. cerevisiae deletion strains, locus YNL071W, strain lat1, stronger effect = lower value 1.01 | S. cerevisiae deletion strains, locus YNL128W, strain TEP1, stronger effect = lower value 0.976 | S. cerevisiae deletion strains, locus YNL183C, strain NPR1, stronger effect = lower value 0.982 | S. cerevisiae deletion strains, locus YNL209W, strain ssb2, stronger effect = lower value 1.01 | S. cerevisiae deletion strains, locus YNL233W, strain BNI4, stronger effect = lower value 0.993 | S. cerevisiae deletion strains, locus YNL248C, strain rpa49, stronger effect = lower value 1.02 | S. cerevisiae deletion strains, locus YNL250W, strain rad50, stronger effect = lower value 1.01 | S. cerevisiae deletion strains, locus YNL271C, strain bni1, stronger effect = lower value 0.999 | S. cerevisiae deletion strains, locus YNL298W, strain CLA4, stronger effect = lower value 0.999 | S. cerevisiae deletion strains, locus YNL307C, strain MCK1, stronger effect = lower value 0.996 | S. cerevisiae deletion strains, locus YNL322C, strain KRE1 (second series), stronger effect = lower value 1.04 | S. cerevisiae deletion strains, locus YNL322C, strain KRE1, stronger effect = lower value 0.998 | S. cerevisiae deletion strains, locus YNR049C, strain mso1, stronger effect = lower value 1.03 | S. cerevisiae deletion strains, locus YNR052C, strain pop2, stronger effect = lower value 1.01 | S. cerevisiae deletion strains, locus YOL006C, strain TOP1, stronger effect = lower value 0.976 | S. cerevisiae deletion strains, locus YOL012C, strain htz1 1.23 | S. cerevisiae deletion strains, locus YOL147C, strain pex11, stronger effect = lower value 1.01 | S. cerevisiae deletion strains, locus YOR001W, strain rrp6, stronger effect = lower value 0.995 | S. cerevisiae deletion strains, locus YOR061W, strain CKA2, stronger effect = lower value 0.969 | S. cerevisiae deletion strains, locus YOR069W, strain VPS5, stronger effect = lower value 0.994 | S. cerevisiae deletion strains, locus YOR070C, strain gyp1, stronger effect = lower value 1.02 | S. cerevisiae deletion strains, locus YOR080W, strain dia2, stronger effect = lower value 0.998 | S. cerevisiae deletion strains, locus YOR083W, strain WHI5, stronger effect = lower value 1.05 | S. cerevisiae deletion strains, locus YOR106W, strain vam3, stronger effect = lower value 1.04 | S. cerevisiae deletion strains, locus YOR136W, strain idh2, stronger effect = lower value 0.991 | S. cerevisiae deletion strains, locus YOR144C, strain elg1, stronger effect = lower value 0.992 | S. cerevisiae deletion strains, locus YOR184W, strain ser1, stronger effect = lower value 0.99 | S. cerevisiae deletion strains, locus YOR231W, strain MKK1, stronger effect = lower value 1.07 | S. cerevisiae deletion strains, locus YOR265W, strain rbl2, stronger effect = lower value 1.01 | S. cerevisiae deletion strains, locus YOR270C, strain vph1, stronger effect = lower value 1.06 | S. cerevisiae deletion strains, locus YOR290C, strain snf2, stronger effect = lower value 0.986 | S. cerevisiae deletion strains, locus YOR316C, strain cot1, stronger effect = lower value 0.989 | S. cerevisiae deletion strains, locus YPL051W, strain arl3, stronger effect = lower value 1.01 | S. cerevisiae deletion strains, locus YPL055C, strain LGE1, stronger effect = lower value 0.994 | S. cerevisiae deletion strains, locus YPL078C, strain atp4, stronger effect = lower value 1.04 | S. cerevisiae deletion strains, locus YPL106C, strain sse1, stronger effect = lower value 1.05 | S. cerevisiae deletion strains, locus YPL240C, strain hsp82, stronger effect = lower value 0.996 | S. cerevisiae deletion strains, locus YPL241C, strain CIN2, stronger effect = lower value 0.979 | S. cerevisiae deletion strains, locus YPL256C, strain CLN2, stronger effect = lower value 1.03 | S. cerevisiae deletion strains, locus YPR119W, strain clb2, stronger effect = lower value 1 | S. cerevisiae deletion strains, locus YPR141C, strain kar3, stronger effect = lower value 0.996 | S. cerevisiae deletion strains, locus YPR163C, strain tif3, stronger effect = lower value 1 | S. cerevisiae deletion strains, locus YPR167C, strain met16, stronger effect = lower value 0.997 | S. cerevisiae deletion strains, strain wtn01, stronger effect = lower value 1.01 | S. cerevisiae strains, strain wild type, stronger effect = lower value 0.973
